Experimental data taken from PubChem BioAssay AID651789 (National Center for Advancing Translational Sciences (NCATS), 2012).
Records with an inconclusive call do not appear. Active and inactive are the calls of the source. Calls come from the whole dose curve; as a rule, active = well fitted inhibition curve with a large enough effect; inconclusive = small, poorly fitted or top-dose-only effect; inactive = no such curve, though single readings can be large or run the other way.

Assay: Acumen qHTS Assay for Inhibitors of the mTORC1 Signaling Pathway in WT MEF Cells: Hit Validation; note: nearly all actives have a fitted effect of over 60% in size;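 for activity change, negative = inhibition: phospho-rpS6 Ser235/236 immunofluorescence normalised to propidium iodide cell stain; percent of cells above a cutoff set by 7.5 nM rapamycin treated wells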
Settings: Acumen imaging; series mostly up to 37.3 µM; activity change, negative = inhibition: at the top concentration
Procedure, shortened: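 Read-out is immunofluorescent phospho-rpS6 (Ser235/236) normalised to PI-stained cell number, reported as % active cells using a 7.5 nM rapamycin threshold. Cells: WT or Tsc2-/-, p53-/- MEFs, compound-exposed 24 h at 37C; PI count also tracks viability.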
Potency is the fitted concentration of half-maximal effect.

Activity change, negative = inhibition, inactive:
COc1ccc(CCNC(=O)CCCn2nc(C)c3sc4ccccc4c3c2=O)cc1OC -1.53%
COc1cc(CN(C(=O)COc2ccc(C)c(C)c2)c2ccccn2)cc(OC)c1OC -74.2%
COc1ccc(OCC(=O)Nc2ccc3nn(-c4ccc(OC)cc4)nc3c2)cc1 34.3%
Cc1cccc(CSCCNC(=O)CN(c2ccccc2)S(=O)(=O)N(C)C)c1 -2.29%
Cc1nnc(C(=O)NC(C)(C)c2nc(C(=O)NCc3ccc(F)cc3)c(O)c(=O)n2C)o1 -18.9%
COc1cc2ncnc(Nc3ccc(F)c(Cl)c3)c2cc1OCCCN1CCOCC1 -26.5%
CC/C(=C(\c1ccccc1)c1ccc(OCCN(C)C)cc1)c1ccccc1 -13.2%
NC(=O)c1ccccc1NC(=O)c1ccc(-c2ccc(Br)cc2)o1 -20.5%
Cc1ccc(S(=O)(=O)Nc2ccc3c(c2)c(C(=O)OC(C)C)c(C)n3S(=O)(=O)c2ccc(C)cc2)cc1 0.763%
COc1ccc(NC(=O)CSc2nc3ccccc3nc2N2CCC(C)CC2)cc1 13.7%
CCCSc1oc(-c2ccco2)nc1S(=O)(=O)c1ccc(Br)cc1 4.58%
CCc1ccc(OCC(=O)N(Cc2ccc(C)cc2)Cc2ccco2)cc1 24%
CCOC(=O)C(Cc1c[nH]c2ccccc12)NC(=O)COc1ccc(Cl)cc1 (stereo not given) 0.217%
COc1ccc2c(c1)CC(C(=O)Nc1cc(Cl)ccc1C)CO2 (stereo not given) 6.87%
COc1ccc(/C=C/C(=O)Nc2ccc3nc(N4CCC(C)CC4)cc(C)c3c2)cc1OC -13.4%
Cn1nnnc1SCCCNCc1cccc(OCc2ccc(Cl)cc2)c1 88%
COc1cc(C(=O)N(CCCN(C)C)c2nc3c(OC)cccc3s2)cc(OC)c1OC -2.29%
CCOc1cc(CNCCSc2nnnn2C)cc(Cl)c1OCc1ccc(Cl)cc1 6.82%
Oc1ccc(NCc2ccccc2OCc2ccc(Cl)cc2)cc1 4.43%
CCc1ccc(C(=O)CC2(O)C(=O)N(CCc3ccccc3)c3ccc(Cl)cc32)cc1 (stereo not given) -18.7%
CCOC(=O)c1ccc2ncc(C(=O)OCC)c(NCCc3ccc(OC)c(OC)c3)c2c1 10.7%
COc1ccc(Cn2c(C(=O)O)c(CNCc3ccccc3F)c3ccc(OC)cc32)cc1 -6.11%
CCOc1ccc(CC(=O)NC2CC(=O)N(c3ccc4c(c3)OCCO4)C2)cc1 (stereo not given) 38.6%
NC(=O)c1ccc(-c2nc(-c3ccc4c(c3)OCO4)c(-c3ccccn3)[nH]2)cc1 15.3%
Cc1oc2c(cc(NS(=O)(=O)c3ccc(C(C)C)cc3)c3ccccc32)c1C(=O)OCc1ccccc1 -26%
Cc1ccc([C@H]2Nc3ccc(S(=O)(=O)Nc4cccc(Cl)c4C)cc3[C@H]3C=CC[C@H]32)cc1 -1.13%
Cc1cccc(C(=O)Nc2c(C(=O)NCc3ccc(Cl)cc3)sc3nc(C)cc(C)c23)c1 -6.11%
Nc1nnc(SCC(=O)Nc2cccc(F)c2)s1 39.6%
COc1ccccc1NC(=O)CSc1ccc(-c2ccccn2)nn1 -12.8%
CCc1ccc(NC(=O)C2CCCN(S(=O)(=O)c3cccc4cccnc34)C2)cc1 (stereo not given) -27%
CCOc1ccc(NC(=O)N(Cc2c[nH]c3ccccc23)C2CCCCCC2)cc1 -4.58%
Cc1ccccc1CN1C(=O)C(O)(CC(=O)c2cccc(Br)c2)c2ccccc21 (stereo not given) 8.36%
COc1ccc(OCc2nc3c4c(-c5ccccc5)c(-c5ccccc5)oc4ncn3n2)cc1 2.29%
CCOC(=O)c1ccc(N2C(=O)c3n[nH]c(-c4ccco4)c3C2c2ccc(OCC)cc2)cc1 (stereo not given) 2.03%
CC(C)Oc1ccc(CNC(=O)c2ccc3nc(SCc4ccc(F)cc4)n(C)c3c2)cc1 1.09%

Potency, active:
O=C(Nc1ccc2oc(-c3ccc4ccccc4c3)nc2c1)c1cc(Br)ccc1Cl 13100 nM
Cc1ccc2nc(/C(C#N)=C/c3ccc(-c4ccc(F)cc4F)o3)[nH]c2c1 4140 nM
Cc1c(C(=O)OCCOc2ccccc2)[nH]c2c1C(=O)CC(c1ccccc1)C2 (stereo not given) 65.6 nM
COc1cccc(-c2nnc3sc(CN4CCCCC4)cn23)c1 1650 nM
Cc1cccc(C2C=C(c3ccc(C)c(C)c3)Nc3nnnn32)c1 (stereo not given) 1470 nM
